# The supplement of paper PMC10681739
# Target: RUNX1 (UniProt Q01196)
# Assay: RUNX1 binding intensity (PBM fluorescence), RUNX1 alone (arbitrary fluorescence units); higher = stronger binding
# Conditions: RUNX1 concentration 2 nM; ETS1 concentration 0 nM
# Protocol: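 Cooperative gcPBM on 36-bp genomic probes with neighbouring ETS1 and RUNX1 sites. Recombinant human RUNX1 (2 nM) was incubated alone or with ETS1 (25 nM) and detected with anti-RUNX1 antibody plus Alexa488 secondary. Values are medians over 4 replicate spots; the RUNX1+ETS1 data were normalised to the RUNX1-only data. The probes sit in constant array flanks that are not printed.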
# 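Note: Full-length recombinant human RUNX1 bound to double-stranded 36-bp genomic probes on a high-density microarray, scored as Alexa488 fluorescence per spot via anti-RUNX1 antibody, median of four replicate spots.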
# Chain of RUNX1 (Q01196 whole entry): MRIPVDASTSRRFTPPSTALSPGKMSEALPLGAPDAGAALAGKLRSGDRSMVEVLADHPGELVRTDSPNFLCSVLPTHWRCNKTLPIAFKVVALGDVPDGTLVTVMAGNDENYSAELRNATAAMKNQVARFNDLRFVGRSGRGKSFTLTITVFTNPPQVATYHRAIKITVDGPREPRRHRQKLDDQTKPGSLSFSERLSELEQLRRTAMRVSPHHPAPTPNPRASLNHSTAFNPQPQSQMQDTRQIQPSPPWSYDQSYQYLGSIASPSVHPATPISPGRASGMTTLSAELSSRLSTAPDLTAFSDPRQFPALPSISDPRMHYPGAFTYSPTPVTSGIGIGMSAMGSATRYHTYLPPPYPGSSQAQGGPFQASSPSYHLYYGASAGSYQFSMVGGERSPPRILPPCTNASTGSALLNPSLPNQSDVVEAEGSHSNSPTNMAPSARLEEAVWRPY
row,Sequence,RUNX1 binding intensity
1,AACTTCCTCCGCGCGGGGCCACTGCTACCACAAAGG,1070
2,AGAAGCTGCACCCGGAAATGAAACCACCAGGACCTC,887
3,TCTTCTTCCTCCCCCACCCCAAAAGCCACAGGTGAC,1290
4,AAAACAACTCCAGGATGTGGTTTTACTCAGAATGTA,928
5,ACAGATCCAAGGAAGCATATCCCGCAAGCAACTGTT,797
6,GTTGGGCTTTGAGGATGTGGGTTCTAGAAGTTTACA,890
7,CAGGCCTTTCCTGCTATCGTTTGTGGTTTGAGCAGT,1940
8,TCCTGTAGTTTCCGGCTGAAGTGGTAAGGTTTTTGA,925
9,CCTGTACGGAAGCTACTCTGGTTTCATGTGGTTTCA,904
10,GCAAACAGCACATCCGGTGTGGTCGACGGGTCCTCC,728
11,ACCTTCTGTTCCCTTCCTCAGACCGCAGGCGAGATG,1620
12,CCCGCTACACAAGGCGGATGTGGTACCCTCACTTGT,891
13,CTTCTTTCCAGAGGATGTGGCTTCAGCGGGAGAGCT,817
14,CGTGTGGGAGGCCGGAAGTTGCGGCTTCATTACTCG,845
15,CCACTGCCGGAAGGGGAACTGTGGGGGTGCGCGAGT,820
16,GAGCAAACGGAGGCAGGAAGTGGTTATGTAACTTCA,810
17,TGGAGTGGAGGAAGTGGTGTTACCACAGCTCAGAGG,726
18,GGCGCGGGCTGCTTCCGGTCTGCGGGCCTGAGGAGG,672
19,GATACAGTGCTCAGGAAACCACATGAAACCAGAGTA,924
